Assay [1] deals with Cytochrome P450 2D6 (Homo sapiens) (UniProt P10635). As to the kind of experiment: qHTS Assay for Inhibitors and Substrates of Cytochrome P450 2D6 (AID 891). Further: potency means the concentration at half of the fitted maximal effect; nearly all actives have a fitted effect of over 60% in size. The settings on record: recombinant CYP2D6, luciferin-ME EGE luminescence; series mostly up to 57.1 µM. In outline: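 Human CYP2D6 (5 nM) with 30 uM Luciferin-ME EGE (at Km) in 100 mM KPO4, compound preincubated 10 min, then NADPH regeneration system for 60 min at room temperature. Luciferin read by luminescence; normalized to 1.43 uM quinidine.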
Sequence of Cytochrome P450 2D6 (Homo sapiens) (P10635 whole entry, looked up): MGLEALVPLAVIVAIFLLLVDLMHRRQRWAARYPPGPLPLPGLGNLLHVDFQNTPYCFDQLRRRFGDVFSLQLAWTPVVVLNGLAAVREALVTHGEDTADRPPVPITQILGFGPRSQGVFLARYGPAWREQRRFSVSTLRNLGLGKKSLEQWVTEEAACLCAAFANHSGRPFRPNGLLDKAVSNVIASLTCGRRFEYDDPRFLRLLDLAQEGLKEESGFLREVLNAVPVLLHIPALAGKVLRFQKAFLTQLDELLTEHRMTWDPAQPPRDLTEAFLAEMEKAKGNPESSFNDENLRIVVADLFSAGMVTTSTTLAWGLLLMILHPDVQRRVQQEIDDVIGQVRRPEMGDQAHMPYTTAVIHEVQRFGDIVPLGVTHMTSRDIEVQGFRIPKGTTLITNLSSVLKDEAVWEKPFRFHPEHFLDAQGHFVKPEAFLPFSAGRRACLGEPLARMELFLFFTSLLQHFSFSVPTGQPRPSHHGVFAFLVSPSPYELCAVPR

Assay [2] deals with Glutathione peroxidase 1 (Homo sapiens) (UniProt P07203). As to the kind of experiment: Primary qHTS Assay for Inhibitors of Recombinant Selenoprotein Glutathione Peroxidase 1 (GPX1) (AID 1845191). Further: on the % scale 0 is the no-effect control and ±100 the full control effect; nearly all actives have a fitted effect of over 65% in size. Particulars: recombinant GPX1, GR-coupled NADPH fluorescence, 15 min; series mostly up to 48.8 µM. In outline: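 10 nM GPX1 + cpd, 30 min RT; start w/ 1 mM GSH, 0.5 mM cumene hydroperoxide, 0.5 mM NADPH, 100 nM GR, 0.01% BSA; buffer 50 mM Tris-HCl pH 7.5, 2 mM EDTA, 150 mM NaCl; Fl 340/450, 0 & 15 min.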
Sequence of Glutathione peroxidase 1 (Homo sapiens) (P07203 whole entry, looked up): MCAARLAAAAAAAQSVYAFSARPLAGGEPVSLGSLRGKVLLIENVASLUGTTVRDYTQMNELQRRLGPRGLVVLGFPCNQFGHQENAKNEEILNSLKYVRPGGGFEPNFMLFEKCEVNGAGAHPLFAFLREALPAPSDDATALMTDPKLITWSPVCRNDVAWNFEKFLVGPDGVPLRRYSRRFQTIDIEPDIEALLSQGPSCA

Assay [3] can be described thus: qHTS profiling of the MIPE4 collection as inhibitors of Plasmodium falciparum (3D7) proliferation (AID 743344; call rule not given here;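 further: scaled between DMSO vehicle wells and 0.29 µM artemisinin as full inhibition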). The settings on record: P. falciparum 3D7 in erythrocytes, SYBR Green DNA fluorescence, 72 h; at 5.51 µM (top of the series) unless noted. An excerpt: Plasmodium falciparum is a virulent malarial parasite that kills 1-2 million people worldwide each year. Transmitted by mosquitoes, the sporozoite form of the parasite enters the blood stream to infect hepatocytes, where they become merozoites that infect red blood cells (erythrocytes). Within erythrocytes, merozoites begin a […] cycle of growth and division, after which the parasite is released to infect new red blood cells. Gametocytes, which form within erythrocytes as well, circulate in the bloodstream and are ingested by the mosquito, thereby completing the life cycle. To profile malarial isolates for differential chemical responses and to identify inhibitors of malarial growth, an assay that measures P. falciparum growth and replication within erythrocytes was employed. This assay uses a DNA binding fluorescent dye (SYBR Green) to detect parasite DNA following cell lysis. Because mature erythrocytes lack DNA, only Plasmodium-derived DNA is detected.
The SYBR Green viability assay was adapted from a method described previously (Plouffe et al., 2008). For screening 3 ul culture medium was dispensed into 1536 well black clear bottom plates (Aurora Biotechnologies) using a Multidrop Combi (Thermo Fisher Scientific Inc.), 23 nL compounds in DMSO were added by a pin tool (Kalypsys), and 5 ul of erythrocytes infected with P. falciparum (0.3% parasitemia, 2.5% hematocrit final concentration) were added. The plates were incubated at 37 C in a humidified incubator in 5% CO2 for 72 h, and 2 ul lysis buffer (20 mM Tris HCl, 10 mM EDTA, 0.16% saponin, 1.6% triton X, 10X SYBR Green I supplied as 10,000X […] by Invitrogen) was added to each well. […] The following morning, fluorescence intensity at 485(14) nm excitation and 535(25) nm emission wavelengths was measured on an EnVision (Perkin Elmer) plate reader. Plate reads were normalized relative to the control inhibitor (0.29 uM artemisinin) and vehicle (DMSO) wells present on each plate and then corrected by an algorithm using vehicle-only control plates at the beginning and end of the compound plate stack.

The nature of assay [4]: qHTS profiling of the MIPE4 collection as inhibitors of Plasmodium falciparum (DD2) proliferation (AID 743345; call rule not given here). Particulars: P. falciparum Dd2 in erythrocytes, SYBR Green DNA, 72 h; at 5.51 µM (top of the series) unless noted. In outline:
(§1)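 Erythrocytes infected with P. falciparum (0.3% parasitemia, 2.5% hematocrit) incubated with compounds 72 h at 37 C, 5% CO2. Lysis with saponin/Triton buffer containing SYBR Green I, overnight at room temperature in the dark; DNA fluorescence (485/535 nm) normalised to 0.29 uM artemisinin and DMSO.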

The nature of assay [5]: qHTS profiling of the MIPE4 collection as inhibitors of Plasmodium falciparum (DD2) proliferation (Rep 2) (AID 743346; call rule not given here). Particulars: P. falciparum Dd2 in erythrocytes, SYBR Green DNA, 72 h; at 5.51 µM (top of the series) unless noted. The essentials: as §1
A short description of assay [6]: qHTS profiling of the MIPE4 collection as inhibitors of Plasmodium falciparum (HB3) proliferation (AID 743347; call rule not given here;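 further: plate controls were DMSO vehicle wells for no effect and artemisinin wells for full effect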). The settings on record: P. falciparum HB3 in erythrocytes, SYBR Green DNA, 72 h; at 5.51 µM (top of the series) unless noted. The essentials: as §1

Results filed as inconclusive are left out. Active and inactive are the calls of the source. Unless noted, the call rests on the fitted dose curve; in most records, active means well fitted curve in the direction sought with a large enough effect; inconclusive means small, poorly fitted or top-dose-only effect, or another doubt; inactive means no such curve, though single readings can be large; an effect the other way counts as inactive or inconclusive.

As for `COc1ccc2[nH]cc(CCNc3nc(-c4ccc(N(C)C)cc4)nc4ccccc34)c2c1`, the Potency in assay [1] was 7940 nM (active). With `CN(Cc1ccco1)c1ncncc1-c1ccc2c(c1)OCO2`, the Potency in assay [1] is 1260 nM (active). The same measure, in the same setting: for `COc1ccc2[nH]cc(CCNc3ccnc(-c4ccccc4C)n3)c2c1` the value was 2510 nM (active).

Regarding `c1ccc(CNc2ccnc(-c3cccnc3)n2)cc1`, the Potency in assay [1] is 1260 nM (active). The same measure, in the same setting: for `c1ncc(-c2ccc3c(c2)OCO3)c(NCCc2cnc[nH]2)n1` the value was 2510 nM (active). In the case of `CCC(=O)O[C@@H]1CC(=O)O[C@H](C)C/C=C/C=C/[C@@H](O)[C@H](C)C[C@H](CC=O)[C@H](OC2O[C@H](C)[C@@H](O[C@H]3C[C@@](C)(O)[C@@H](OC(=O)CC)[C@H](C)O3)[C@H](N(C)C)[C@H]2O)[C@H]1OC` (some centres not stated), the outcome in assay [2] was inactive. In the case of `COc1cccc(-c2cncnc2NCCc2cnc[nH]2)c1`, the Potency in assay [1] is 7940 nM (active). In turn, `NC[C@@H]1O[C@H](O[C@H]2[C@H](O)[C@H](O[C@H]3[C@@H](O)[C@H](N)C[C@H](N)[C@H]3O[C@H]3O[C@H](CN)[C@H](O)[C@H](O)[C@H]3N)O[C@@H]2CO)[C@@H](N)[C@@H](O)[C@@H]1O` registered a parasite growth, % of DMSO control in assay [3] of 98.8%. In addition, the parasite growth remaining, % of DMSO control (lower = more inhibition) in assay [4] worked out at 101%. In assay [5], this compound registered a parasite growth, % of control (lower = inhibition) of 77.1%. The same compound came in with a growth, % of control in assay [6] of 77.3%. Further, the activity, negative = inhibition in assay [2] is -26.7% [at 4.49 µM] (inactive).
